For 15 compounds, Potency results are on record in PubChem BioAssay AID1463 (National Center for Advancing Translational Sciences (NCATS), 2008).

Where “and” joins values, the source holds several entries; their conditions need not be identical. Identical values can stand only once. Hit rate of the full screen: of about 280,000 compounds, about 2,600 (0.93%) were called active. Roughly 8% stayed inconclusive and do not appear here. Calls come from the whole dose curve; as a rule, active = well fitted curve in the direction sought with a large enough effect; inconclusive = small, poorly fitted or top-dose-only effect; inactive = flat fitted curve, though single readings scatter. Shown is part of a subset that was picked to be rich in actives. Entries that show only a call come without a potency.
Potency is the fitted concentration of half-maximal effect; tags give direction and shape of the fitted curve or compound fluorescence and quenching.

The assay in a line: Counterscreen qHTS for Inhibitors of Tau Fibril Formation, Fluorescence Polarization. Note: nearly all actives have a fitted effect of over 55% in size. Particulars: tau K18 P301L (four-repeat tau fragment) Alexa594 fluorescence, heparin fibrillization; series mostly up to 57.7 µM. The text has this: NIH Molecular Libraries Probe Production Network [MLPCN]
NIH Chemical Genomics Center [NCGC]
Assay Provider: Carlo Ballatore, University of Pennsylvania
The microtubule-associated protein tau is an abundant protein in the axons of neurons that stabilizes microtubules. With its ability to modulate microtubule dynamics, tau contributes directly or indirectly, to key structural and regulatory cellular functions. Particularly important is the influence tau exerts on axonal transport, which allows signaling molecules, trophic factors and other essential cellular constituents to travel along the axons. Under pathological conditions, tau becomes sequestered into insoluble aggregates called neurofibrillary tangles. This phenomenon is believed to have pathological consequences by promoting axonal transport deficits that ultimately lead to synaptic dysfunction and neuronal loss. To identify inhibitors of tau aggregation, a heparin-induced tau fibril formation assay was used that employed a recombinantly expressed fragment of tau, K18 (Q242-E372), bearing a P301L mutation (Gustke et al. 1994; Hong et al. 1998). […] Total fluorescence (555 nm excitation and 632 nm emission) was measured to identify fluorescent or absorbent compounds at this wavelength. Such compounds may be artifacts that interfere with the Alexa 594 Tau fluorescence polarization assay.
Gustke, N., B. Trinczek, et al. (1994). "Domains of tau protein and interactions with microtubules." Biochemistry 33(32): 9511-22.
Hong, M., V. Zhukareva, et al. (1998).
Li, W. and V. M. Lee (2006). "Characterization of two VQIXXK motifs for tau fibrillization in vitro." Biochemistry 45(51): 15692-701.
von Bergen, M., S. Barghorn, et al. (2001). "Mutations of tau protein in frontotemporal dementia promote aggregation of paired helical filaments by enhancing local beta-structure." J Biol Chem 276(51): 48165-74.
NCGC Assay Protocol Summary:
For screening, 2 uL/well human K18 P301L (15 uM unlabeled and 0.24 uM Alexa 594-labeled tau final concentrations) in reagent buffer (100 mM sodium acetate pH 7) was dispensed into black solid 1536-well plates (Grenier) using a solenoid-based dispenser. Following transfer of 23 nL compound or DMSO vehicle by a pin tool, 2 uL/well heparin (20 uM final concentration) in reagent buffer was added and the plate centrifuged 15 s at 1000 RPM. Plates were incubated 6 hr at 37 C and then 1 uL/well ThT (30 uM final concentration) was added. After a 1 hr ambient incubation, the plates were read by an Envision (Perkin Elmer) to monitor Alexa 594 FP (555 nm excitation and 632 nm emission).
Keywords: NIH Roadmap, MLPCN, MLI, MLSMR, NCGC, qHTS, tau, tauopathies, Alzheimer's disease, fibril, neurodegeneration, aggregation
In general terms: The purpose of a counterscreen is to sort out artefacts and off-target activity.
For the compound `CC(C)(C)c1ccc(S(=O)(=O)Nc2ccc(O)c(Sc3nc4ccccc4s3)c2)cc1`, the Potency is 8.91 µM [quencher] (active).
Next, `CC[C@]1(O)C(=O)OCc2c1cc1n(c2=O)Cc2cc3ccccc3nc2-1`: “inactive”; `CO[C@@H]1C[C@@H](C[C@H]2CC[C@H](C)[C@@H]([C@@H](C)C(=O)O)O2)O[C@]2(O[C@](C)([C@H]3CC[C@@](C)(C4OC([C@H]5O[C@@](O)(CO)[C@H](C)C[C@@H]5C)C[C@@H]4C)O3)C[C@H]2C)[C@@H]1C` (stereo not given in full): “inactive”.
The entry for `CN(C)C1C(=O)C(C(N)=O)=C(O)[C@@]2(O)C(=O)C3=C(O)c4c(O)cccc4[C@@](C)(O)C3C[C@@H]12` (stereo not given in full) is “inactive”; for `CC(=O)c1c(O)c(C)c(O)c(Cc2c(O)c3c(c(C(=O)/C=C/c4ccccc4)c2O)OC(C)(C)C=C3)c1O` it is 15.8 µM [quencher] (active) and 12.6 µM [quencher] (active).
Next, `CCCCCCCCCCCCCC(=O)O[C@@H]1[C@@H](C)[C@@]2(O)[C@@H](C=C(CO)C[C@]3(O)C(=O)C(C)=C[C@@H]23)[C@@H]2C(C)(C)[C@]12OC(C)=O`: “inactive”.
For the compound `COc1ccccc1-c1[se]c2ccccc2c1I`, the Potency entry was “inactive”.
As for `N#CC(C#N)=Cc1cc(O)c(O)c([N+](=O)[O-])c1`, the Potency result is “inactive”.
The figure for `O=C(OCC1O[C@@H](OC(=O)c2cc(O)c(O)c(O)c2)[C@@H](OC(=O)c2cc(O)c(O)c(O)c2)[C@@H](OC(=O)c2cc(O)c(O)c(O)c2)[C@@H]1OC(=O)c1cc(O)c(O)c(O)c1)c1cc(O)c(O)c(O)c1` (stereo not given in full) is 10 µM [quencher] (active).
The entry for `CC[C@@H]1CN2CC[C@@H]1C[C@H]2[C@H](O)c1ccnc2ccc(OC)cc12` is “inactive”.
For the compound `CN(C)[C@@H]1C(=O)C(C(N)=O)=C(O)[C@@]2(O)C(=O)C3=C(O)c4c(O)cccc4[C@@](C)(O)C3CC12` (stereo not given in full), the Potency entry is “inactive”.
Next, `COC1CC(OC2CC[C@@]3(C=O)C4CC[C@]5(C)C(C6=CC(=O)OC6)CC[C@@]5(O)C4CC[C@]3(O)C2)OC(C)C1O` (stereo not given in full): “inactive”; `C=CCN1CCC2(C)c3cc(O)ccc3CC1[C@@H]2C` (stereo not given in full): “inactive”.
For the compound `c1ccc2sc(SNC3CCCCC3)nc2c1`, the Potency entry was “inactive”.
Next, `CCCN(C/C=C/I)C1CCc2ccc(O)cc2C1` (stereo not given): “inactive”.
